Where “and” joins values, the source holds several entries; their conditions need not be identical. Equal values may be shown once. In all, about 260,000 compounds went through this assay and about 1,500 (0.58%) were called active. Inconclusive results (about 5%) are left out.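 How the source made its calls: active means inhibition above a set limit at one or more doses, reproduced on every date tested; inconclusive means results disagree between test dates, or hit never tested in dose response; inactive means the rest.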 The list is a sample of the results. Entries with a potency or affinity are not part of this list.
What follows are compounds tested against Virion infectivity factor (Human immunodeficiency virus type 1 group M subtype B (isolate BH10)) + Virion infectivity factor (Human immunodeficiency virus type 1 group M subtype B (isolate BRU/LAI)) + Virion infectivity factor (Human immunodeficiency virus type 1 group M subtype B (isolate PCV12)) + Virion infectivity factor (Human immunodeficiency virus type 1 group M subtype B (isolate HXB2)) + DNA dC->dU-editing enzyme APOBEC-3G (Homo sapiens) (UniProt P69720+P69721+P69722+P69723+Q9HC16) (assay: HIV-1 Vif–A3G interaction blockers – biochemical, TR-FRET, GST-Vif 1-94, biotin-A3G peptide, dose response retest, primary screen (AID 1117319;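 further: Vif residues 1-94 fused to GST binding biotinylated APOBEC3G peptide 110-148; 0% = full assay without inhibitor and 100% = GST in place of GST-Vif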)). Conditions: TR-FRET GST-Vif / biotin-A3G peptide binding; stronger effect = higher value.

inhibition, inactive:
NS(=O)(=O)c1ccc(Cl)cc1[N+](=O)[O-] -11.6%
O=C1CCC(=O)N1CN(C(=O)c1ccco1)c1ccc(Cl)c(Cl)c1 3.26% and 3.71%
COc1ccc(N(CN2C(=O)C3CC=CCC3C2=O)C(=O)c2ccco2)cc1 (centres undefined) 18.2%
CCc1nn2c(=O)cc(COc3ccc(/C=C4\C(=N)N5N=C(C)SC5=NC4=O)cc3)nc2s1 -5.78%
Oc1c(CN2CCOCC2)ccc(CN2CCOCC2)c1O 30.9%
Oc1c(CN2CCOCC2)cc(CN2CCOCC2)c(O)c1CN1CCOCC1 4.15%
CC(=O)N1Cc2ccccc2C(C)CC12CCCC2 (centres undefined) -6.77%
CC1(C)Cc2ccccc2C2CC(O)C(=O)N21 (centres undefined) 4.18%
NC(=O)c1ccc[n+](Cc2ccc(-c3ccccc3)cc2)c1 8.95%
Cc1ccc(CN2C(=O)c3ccccc3NC2c2cc(Br)ccc2O)cc1 (centres undefined) -3.39%
CCCCCCCCOC(=O)c1cc([N+](=O)[O-])c(Sc2ncnc3nc[nH]c23)c([N+](=O)[O-])c1 29.5%
CCOC(=O)C(C)(C)Sc1ncnc2nc[nH]c12 -1.07%
CCn1c(SCC(=O)NCCc2ccccc2)nc2sc3c(c2c1=O)CCN(C)C3 14.3%
COc1ccccc1CCc1nnc(CCC(=O)NCC[C@@H]2C[C@@H]3C=C[C@H]2C3)o1 2.31%
O=C(c1ccco1)N1CCN(Cc2cc(=O)c(OCc3ccccc3Cl)co2)CC1 -9.22%
N#CC1=C(N)C2=CCCC[C@H]2[C@H](c2ccc(Br)cc2)C1(C#N)C#N 4.38%
N#CC(C#N)=C1C=C2C=C(N3CCCCCC3)CCC2CC1 (centres undefined) 8.28%
Cc1nc(C(=O)O)nn1-c1cc(Cl)ccc1Cl 2.06%
Cc1cccc(N(C(=O)CNC(=O)c2ccco2)C(C(=O)NC2CCCC2)c2cccnc2)c1 (centres undefined) -6.56%
CN(C)S(=O)(=O)c1cccc(NC(=O)CSc2nncn2-c2ccccc2)c1 1.63%
COc1cc([C@H]2[C@@H]3CCCC[C@]3(O)CCN2Cc2ccccc2F)ccc1O 4.71%
O=C(CN1CC(=O)Oc2ccccc21)OCC(=O)c1cccc(Br)c1 20.7%
O=c1cc(-c2ccccc2)c2c([nH]1)CCCC2 -2.63%
O=c1cc(O)c(-c2ccccc2Cl)c(Cl)[nH]1 -2.11%
CC(c1ccccc1)n1c(SCC(=O)Nc2ccccc2)n[nH]c1=O (centres undefined) -10.8%
Oc1ccccc1C1Nc2cccc3cccc(c23)N1 20%
CCN(CC)c1ccc(C2Nc3cccc4cccc(c34)N2)c(O)c1 6.26%
Cc1ccc(-c2cc3cccc[n+]3cc2-c2ccc(C)cc2)cc1 10.5%
Cc1csc2cc(-c3cccc([N+](=O)[O-])c3)c(-c3cccc([N+](=O)[O-])c3)c[n+]12 1.42%
Cn1nccc1C(=O)Nc1ccc2c(c1)OCO2 -8.05%
O=C(CSc1nnc2scc(-c3ccc(Cl)cc3)n12)NCc1ccc2c(c1)OCO2 31.6%
Cc1c(NC(=O)CN2CCN(c3ccccc3)CC2)c(=O)n(-c2ccccc2)n1C 2.33%
Cc1c(NC(=O)CN2CCN(c3ccc(F)cc3)CC2)c(=O)n(-c2ccccc2)n1C -4.9%
C=CCn1c(=O)c2ccccc2n2c(SCc3nc4ccccc4s3)nnc12 0.94%
Cc1oc(-c2ccccc2F)nc1CS(=O)CC(=O)NCc1ccccc1 (centres undefined) -9.75%
Nn1cnnc1N/N=C/c1ccc(Cl)cc1Cl -0.88%
Cc1ccc(-c2cc(C(=O)Nc3c(C)n(C)n(-c4ccccc4)c3=O)no2)cc1 -0.77%
Cc1c(NC(=O)c2cc(-c3ccccc3)on2)c(=O)n(-c2ccccc2)n1C -2.53%
COc1ccc(-c2cc(C(=O)Nc3c(C)n(C)n(-c4ccccc4)c3=O)no2)cc1 -3.59%
COc1ccc(-c2cc(C(=O)Nc3c(C)n(C)n(-c4ccccc4)c3=O)no2)cc1OC -4.54%
Cc1ccc(NC(=O)C2CC(O)CN2C(=O)OCc2ccccc2)cc1C (centres undefined) -2.11%
CCc1nn2c(NCCOC)cc(C)nc2c1-c1ccc(F)cc1 -2.39%
CC1CCCCC1NC(=O)Cn1nnc2ccccc2c1=O (centres undefined) -5.45%
CCCN(C(=O)COc1ccc(C(C)=O)cc1OC)C1CCS(=O)(=O)C1 (centres undefined) -0.07%
CC(C)OCCCNCc1cccs1 -0.18%
CCCSC1=N/C(=C\c2ccc3c(c2)OCO3)C(=O)S1 27%
CCCSC1=N/C(=C\c2ccsc2)C(=O)S1 0.21%
CCOc1c(OC(C)=O)ccc(/C=C2\N=C(SCC)SC2=O)c1[N+](=O)[O-] 9.49%
C=CCSC1=N/C(=C\c2ccc(C(=O)O)cc2)C(=O)S1 -15.6%
C=CCSC1=N/C(=C\c2ccsc2)C(=O)S1 2.35%
CCSC1=N/C(=C\c2ccc(-c3ccccc3[N+](=O)[O-])o2)C(=O)S1 13.5%
COc1ccccc1NC(=O)NCCN1C(=O)C2C3C=CC(C3)C2C1=O (centres undefined) 4.08%
CCOC(=O)c1c(-c2ccc(Cl)cc2)cn2ccccc12 13.8%
COc1ccc(OC)c(NC(=O)c2ccccc2N(Cc2ccccc2)S(C)(=O)=O)c1 7.69%
CC(OC(=O)c1ccc(Cl)nc1)C(=O)NC1(C#N)CCCCC1 (centres undefined) 2.48%
COc1cccc(C(=O)NCC(c2ccc3c(c2)OCO3)N2CCN(c3ccc(F)cc3)CC2)c1 (centres undefined) -2.23%
CC(=O)N1CCOc2ccc(S(=O)(=O)NCCc3cccc(C)c3)cc21 2.22%
Cc1ccc2cc(CN(Cc3ccc4c(c3)OCO4)Cc3nnnn3Cc3ccco3)c(=O)[nH]c2c1C -12.9% and 10.6%
Cc1ccc2cc(CN(CCN3CCOCC3)Cc3nnnn3Cc3ccco3)c(=O)[nH]c2c1C 11.1%

Source: PubChem BioAssay AID1117319 (Southern Research Institute, 2015)
